Compounds without any hit were thinned out: in the full panel of roughly 79,000, 15% have a hit. Values without a mark were called inactive. The source made the active and inactive calls. Cut-off read from the data, not from the text of the source: active = growth inhibition above about 70%; inactive = the rest.

The results in this text go back to PubChem BioAssay (NCI).

A short description of assay [1]: NCI Yeast Anticancer Drug Screen. Data for the rad50 strain (AID 155).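 Note: 0% = growth of vehicle-only cultures of the same strain.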 The settings on record: S. cerevisiae rad50 strain growth inhibition, stronger effect = higher value. The method, boiled down: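 Compounds were tested on a yeast strain with an engineered DNA damage repair alteration; the reported value is growth inhibition normalised to vehicle treatment.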
Assay [2] in a line: NCI Yeast Anticancer Drug Screen. Data for the mec2-1 strain (AID 157). As to conditions: S. cerevisiae mec2-1 strain, stronger effect = higher value. The method, boiled down:
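Mutant yeast (mec2-1) grown with compound; growth inhibition relative to vehicle control reported.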

A short description of assay [3]: NCI Yeast Anticancer Drug Screen. Data for the sgs1 mgt1 strain (AID 161).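 Note: 0% = growth of cultures given vehicle only.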 The settings on record: S. cerevisiae sgs1 mgt1 strain, stronger effect = higher value. In outline: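 Percent growth inhibition was derived by comparing compound-exposed mutant yeast with vehicle-exposed cultures. The strain carries alterations in DNA damage repair.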
Assay [4] is described as follows: NCI Yeast Anticancer Drug Screen. Data for the cln2 rad14 strain (AID 165).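 Note: 0% = growth equal to vehicle treated cultures.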 As to conditions: S. cerevisiae cln2 rad14 strain, stronger effect = higher value. The method, boiled down: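 Readout is yeast growth inhibition versus vehicle-treated controls, using a strain with cln2 and rad14 alterations exposed to compound.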
The nature of assay [5]: NCI Yeast Anticancer Drug Screen. Data for the bub3 strain (AID 167). As to conditions: S. cerevisiae bub3 mutant strain, stronger effect = higher value. In outline: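 Growth of a checkpoint-deficient yeast mutant is measured after compound exposure. Values represent inhibition relative to vehicle.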
The nature of assay [6]: NCI Yeast Anticancer Drug Screen. Data for the mlh1 rad18 strain (AID 175). The settings on record: S. cerevisiae mlh1 rad18 strain growth inhibition, stronger effect = higher value. The method, boiled down:
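Genetically defined yeast (DNA repair-deficient) exposed to compounds; growth inhibition determined relative to vehicle.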

[7] abbreviates: at 5.0 µM (retest, dose inferred, filed as 0.5).
The mark [8] stands for this setting: at 50.0 µM (retest, dose inferred, filed as 5.0).

With `Cc1ccc(N2C(=O)C(C)SC23C(=O)Nc2ccc(Cl)cc23)cc1` (configuration not stated), the growth inhibition in assay [1] (setting [7]) was -8%; in assay [1] (setting [8]), 99% (active); in assay [1] (at 50.0 µM) it was 98.5% (active); in assay [2] (setting [7]), 9%; in assay [2] (setting [8]), 99% (active); in assay [2] (at 50.0 µM) it was 98.8% (active). Further, the growth inhibition in assay [3] (setting [7]) is -3%; in assay [3] (setting [8]), 98% (active); in assay [3] (at 50.0 µM), 37.4%; in assay [4] (setting [7]), 0%; in assay [4] (setting [8]), 98% (active); in assay [4] (at 50.0 µM), 97.8% (active). Further, the growth inhibition in assay [5] (setting [7]) is -8%; in assay [5] (setting [8]), 98% (active); in assay [5] (at 50.0 µM) it was 98.8% (active); in assay [6] (setting [7]), 1%; in assay [6] (setting [8]) it was 99% (active); in assay [6] (at 50.0 µM), 89% (active).

In the case of `Cc1cccc(C[P+](c2ccccc2)(c2ccccc2)c2ccccc2)c1`, the growth inhibition in assay [1] (setting [7]) was 76% (active); in assay [1] (setting [8]), 97% (active); in assay [1] (at 50.0 µM), 90.3% (active); in assay [2] (setting [7]) it was 67%; in assay [2] (setting [8]) it was 99% (active); in assay [2] (at 50.0 µM), 93.1% (active). Moreover, the growth inhibition in assay [3] (setting [7]) was 58%; in assay [3] (setting [8]), 99% (active); in assay [3] (at 50.0 µM), 93.3% (active); in assay [4] (setting [7]), 32%; in assay [4] (setting [8]) it was 98% (active); in assay [4] (at 50.0 µM) it was 91.9% (active). Besides, the growth inhibition in assay [5] (setting [7]) is 71% (active); in assay [5] (setting [8]) it was 99% (active); in assay [5] (at 50.0 µM), 92.2% (active); in assay [6] (setting [7]), 76% (active); in assay [6] (setting [8]), 98% (active); in assay [6] (at 50.0 µM), 90.3% (active).

For the compound `C/C=C/CC(C/C=C/C)C1CC[N-]CC1.C/C=C/CC(C/C=C/C)C1CC[N-]CC1.[Cl][Pt+2]([Cl])([Cl])[Cl]`, the growth inhibition was 8% in assay [1] (setting [7]); 88% (active) in assay [1] (setting [8]); 97.3% (active) in assay [1] (at 50.0 µM); -62% in assay [2] (setting [7]); 78% (active) in assay [2] (setting [8]); 98.8% (active) in assay [2] (at 50.0 µM). Besides, the growth inhibition in assay [3] (setting [7]) is 3%; in assay [3] (setting [8]), 91% (active); in assay [3] (at 50.0 µM) it was 98.8% (active); in assay [4] (setting [7]), 4%; in assay [4] (setting [8]) it was 58%; in assay [4] (at 50.0 µM) it was 97.7% (active). Moreover, the growth inhibition was -3% in assay [5] (setting [7]); 85% (active) in assay [5] (setting [8]); 98% (active) in assay [5] (at 50.0 µM); 7% in assay [6] (setting [7]); 88% (active) in assay [6] (setting [8]); 98.6% (active) in assay [6] (at 50.0 µM).

Regarding `CCCCOP(=O)(OCCCC)C(NS(=O)(=O)c1ccccc1)(C(=O)OCC)C(F)(F)F` (configuration not stated), the growth inhibition in assay [1] (setting [7]) is 11%; in assay [1] (setting [8]), 42%; in assay [1] (at 50.0 µM), 99% (active); in assay [2] (setting [7]), 7%; in assay [2] (setting [8]), 28%; in assay [2] (at 50.0 µM), 99.1% (active). Moreover, the growth inhibition in assay [3] (setting [7]) is 3%; in assay [3] (setting [8]), 48%; in assay [3] (at 50.0 µM), 99% (active); in assay [4] (setting [7]) it was 16%; in assay [4] (setting [8]) it was 63%; in assay [4] (at 50.0 µM), 99.2% (active). For the same compound, the growth inhibition in assay [5] (setting [7]) is 9%; in assay [5] (setting [8]) it was 47%; in assay [5] (at 50.0 µM) it was 99.2% (active); in assay [6] (setting [7]), 26%; in assay [6] (setting [8]), 79% (active); in assay [6] (at 50.0 µM) it was 99% (active).

Turning to `CC1CC(C)C(C)C(CO)C1` (configuration not stated), the growth inhibition in assay [1] (setting [7]) is 8%; in assay [1] (setting [8]), -3%; in assay [1] (at 50.0 µM), -22.4%; in assay [2] (setting [7]), 4%; in assay [2] (setting [8]), -3%; in assay [2] (at 50.0 µM), -3.2%. Further, the growth inhibition is -8% in assay [3] (setting [7]); -1% in assay [3] (setting [8]); -22.6% in assay [3] (at 50.0 µM); -1% in assay [4] (setting [7]); -3% in assay [4] (setting [8]); 40% in assay [4] (at 50.0 µM). Besides, the growth inhibition in assay [5] (setting [7]) was 0%; in assay [5] (setting [8]), 4%; in assay [5] (at 50.0 µM), -0.05%; in assay [6] (setting [7]), 6%; in assay [6] (setting [8]), -5%; in assay [6] (at 50.0 µM), -12.2%.

`COc1ccc(-n2c(=O)c3[nH]c(=S)[nH]c3n(-c3ccc(OC)cc3)c2=S)cc1`: the growth inhibition in assay [1] (setting [7]) is 21%; in assay [1] (setting [8]), 25%; in assay [1] (at 50.0 µM) it was 25.5%; in assay [2] (setting [7]) it was 1%; in assay [2] (setting [8]), 16%; in assay [2] (at 50.0 µM), 44%. Further, the growth inhibition is 7% in assay [3] (setting [7]); 23% in assay [3] (setting [8]); -47.7% in assay [3] (at 50.0 µM); 3% in assay [4] (setting [7]); 25% in assay [4] (setting [8]); -1% in assay [4] (at 50.0 µM). In addition, the growth inhibition in assay [5] (setting [7]) was -44%; in assay [5] (setting [8]) it was 13%; in assay [5] (at 50.0 µM), -41.8%; in assay [6] (setting [7]), 14%; in assay [6] (setting [8]), 19%; in assay [6] (at 50.0 µM), -29.9%.

Turning to `CC(=O)c1ccc(OCc2ccccc2)cc1`, the growth inhibition in assay [1] (setting [7]) is 1%; in assay [1] (setting [8]) it was -6%; in assay [1] (at 50.0 µM), -2.25%; in assay [2] (setting [7]), 1%; in assay [2] (setting [8]), 5%; in assay [2] (at 50.0 µM), -15.5%. Besides, the growth inhibition is 16% in assay [3] (setting [7]); -6% in assay [3] (setting [8]); -17.9% in assay [3] (at 50.0 µM); -3% in assay [4] (setting [7]); 2% in assay [4] (setting [8]); 63.9% in assay [4] (at 50.0 µM). Moreover, the growth inhibition in assay [5] (setting [7]) is 2%; in assay [5] (setting [8]), 3%; in assay [5] (at 50.0 µM), 9.75%; in assay [6] (setting [7]), -3%; in assay [6] (setting [8]), -9%; in assay [6] (at 50.0 µM) it was 15.2%.

Regarding `Cc1c(C#N)c(N)nc2c(C(N)=O)nsc12`, the growth inhibition in assay [1] (setting [7]) was -2%; in assay [1] (setting [8]), -13%; in assay [1] (at 50.0 µM) it was 13.2%; in assay [2] (setting [7]) it was -2%; in assay [2] (setting [8]) it was -8%; in assay [2] (at 50.0 µM), 8.75%. The growth inhibition is -3% in assay [3] (setting [7]); -9% in assay [3] (setting [8]); 10.7% in assay [3] (at 50.0 µM); -2% in assay [4] (setting [7]); -18% in assay [4] (setting [8]); 53.6% in assay [4] (at 50.0 µM). The growth inhibition in assay [5] (setting [7]) is 9%; in assay [5] (setting [8]), 16%; in assay [5] (at 50.0 µM), -8.4%; in assay [6] (setting [7]) it was -1%; in assay [6] (setting [8]) it was -11%; in assay [6] (at 50.0 µM), 26.2%.

With `O=c1ccccc(Br)c1O`, the growth inhibition is 12% in assay [1] (setting [7]); 97% (active) in assay [1] (setting [8]); 98.7% (active) in assay [1] (at 50.0 µM); 10% in assay [2] (setting [7]); 93% (active) in assay [2] (setting [8]); 97.8% (active) in assay [2] (at 50.0 µM). In addition, the growth inhibition in assay [3] (setting [7]) is 6%; in assay [3] (setting [8]), 97% (active); in assay [3] (at 50.0 µM), 99.6% (active); in assay [4] (setting [7]) it was 19%; in assay [4] (setting [8]), 87% (active); in assay [4] (at 50.0 µM), 93.1% (active). Also, the growth inhibition in assay [5] (setting [7]) is 8%; in assay [5] (setting [8]) it was 98% (active); in assay [5] (at 50.0 µM), 97.6% (active); in assay [6] (setting [7]), 9%; in assay [6] (setting [8]) it was 97% (active); in assay [6] (at 50.0 µM), 98.9% (active).
